# Screen size: about 360,000 compounds; about 9,100 (2.5%) were called active. Roughly 4% stayed inconclusive and do not appear here. The list comes from a sample in which actives are over-represented; it also holds similar structures and randomly drawn compounds. Values without a mark were called inactive. Rule as the data show it: active = max response below about -50%; inconclusive = no clear call, values can overlap the other calls; inactive = above that.
# Molecular target: D(3) dopamine receptor (Homo sapiens) (UniProt P35462)
# Experiment: qHTS of D3 Dopamine Receptor Antagonist: qHTS
# Conditions: D3R cells, DiscoveRx beta-arrestin luminescence, antagonist mode; active compounds read low
# Method in brief: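 Cells expressing the human receptor were seeded at 1500 cells/well, incubated overnight at 37 degrees C in 5% CO2, then exposed to library compounds with dopamine controls for 90 minutes at 37 degrees C before luminescent detection.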
# % is scaled to controls: 0 for no effect and ±100 for the full control effect.
# Chain of D(3) dopamine receptor (Homo sapiens) (P35462 whole entry, looked up): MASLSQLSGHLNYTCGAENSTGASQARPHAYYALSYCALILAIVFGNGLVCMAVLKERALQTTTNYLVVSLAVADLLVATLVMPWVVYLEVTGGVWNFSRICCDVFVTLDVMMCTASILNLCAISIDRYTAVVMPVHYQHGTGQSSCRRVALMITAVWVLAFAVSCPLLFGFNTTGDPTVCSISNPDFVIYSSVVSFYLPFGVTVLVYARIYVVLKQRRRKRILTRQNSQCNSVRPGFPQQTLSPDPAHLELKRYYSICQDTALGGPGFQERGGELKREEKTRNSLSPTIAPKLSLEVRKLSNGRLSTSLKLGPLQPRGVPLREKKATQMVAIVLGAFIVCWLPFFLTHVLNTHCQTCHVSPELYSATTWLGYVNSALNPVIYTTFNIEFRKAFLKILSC
row,Compound,"max response, negative = inhibition"
1,CCc1ccc2c(c1)NC(=O)C2(C)Cc1ccc(OC(F)(F)F)cc1 (centres undefined),16.6%
2,COc1ccc(-c2cc3nc(NCCOc4ccccc4)ccn3n2)cc1,35.5%
3,CCOC(=O)[C@H]1Nc2ccc(Cl)cc2[C@@H]2[C@H]1C1CC(c3ccccc31)N2C(=O)OCc1ccccc1 (some centres undefined),-1.57%
4,Cc1cc(NC(=O)c2cc3ccccc3o2)no1,3.37%
5,CC1(C(=O)Nc2ccc3c(c2)OCCO3)CN(S(C)(=O)=O)CC(=O)N1Cc1cccc(F)c1 (centres undefined),3.16%
6,Cc1ccc(S(=O)(=O)N2C[C@H]3n4c(=O)ccc(=O)n4C[C@H](OC(=O)NC4CCCC4)[C@@]3(O)C2)cc1,10.7%
7,COC(=O)[C@]12CCCCC=C1N(Cc1ccc3c(c1)OCO3)C(=O)[C@H](CC(=O)NCc1cccs1)C2,3.72%
8,CN(C)C(CNC(=O)Cc1ccc([N+](=O)[O-])cc1)c1ccccc1 (centres undefined),-19%
9,CCOC(=O)c1cc(NC(=O)c2cccnc2)ccn1,-0.585%
10,Cc1ccccc1-c1n[nH]c(=S)n1/N=C/c1ccc(-c2ccccc2Br)o1,-16.9%
11,CCCCNCCS(=O)(=O)NCc1ccccc1,-71.2% (active)
12,CS/C(=C\C(=O)c1ccco1)Nc1ccccc1Cl,0.757%
13,CCC(=O)c1ccc(OCC(=O)N(CC)CC2COc3ccccc3O2)cc1 (centres undefined),10.7%
14,COc1ccc2[nH]cc(CCN3C(=O)c4ccc(C(=O)O)cc4C3=O)c2c1,11.7%
15,COc1cc(CNCc2ccc(OC)c3ccccc23)cc(OC)c1OC,4.84%
16,CC1(C(=O)NS(=O)(=O)c2cccc(OC(F)F)c2)CCN1C(=O)C1CC1 (centres undefined),-9.73%
17,COc1ccc(S(=O)(=O)N(C)C)cc1NC(=O)COC(=O)c1n[nH]c2ccccc12,16%
18,CC(CC(=O)O)C(=O)c1ccc(Cl)c([N+](=O)[O-])c1 (centres undefined),7.05%
19,Cc1ccc(NC(=S)N(Cc2ccco2)C(C)c2cccs2)cc1 (centres undefined),10.5%
20,O=C(NC1CCN(Cc2ccccc2)CC1)c1cc(Br)c(Br)[nH]1,-86.7% (active)
21,CC(=O)Nc1cccc(-c2cc3nc(NCc4cccnc4)n(C)c(=O)c3s2)c1,17.6%
22,CC(C)c1ccc(CC(=O)N2CCC2(C)C(=O)NS(=O)(=O)c2ccc(C(C)(C)C)cc2)cc1 (centres undefined),22.2%
23,OCCc1ccc(NCCc2ccco2)cc1,11.1%
24,O=C(N/N=C/c1ccc(Cl)cc1)c1nc2ccc([N+](=O)[O-])cc2c(=O)[nH]1,9.98%
25,FC(F)(F)c1ccccc1Cc1c(-c2ccccc2)nc2c3ccccc3ccn12,-14.4%
26,Cc1cc(C)n2c(Nc3c(C)cccc3C)c(CCc3ccccc3)nc2n1,18.8%
27,Cc1ccc(NC(=S)N(CCN2CCCCC2)Cc2ccco2)cc1C,-70.4% (active)

row,Compound,"max response, negative = inhibition"
1,O=C(CN1CCCCC1)Nc1ccccc1C(=O)NC1CC1,18.3%
2,COC(=O)c1ccc2nc(-c3cccc(Br)c3)c(Cc3ccc(OC)cc3C)n2c1,-25.6%
3,Nc1c(C(=O)c2cccs2)sc2nsc(SCCN3CCCCC3)c12,-51.8% (active)
4,CCN1C(=O)/C(=C\N2CCN(c3cccc(Cl)c3)CC2)SC1=S,-22.6%
5,CCCCc1nc2ccc(F)cc2cc1C,20.6%
6,COc1ccc(CNC(=O)c2ccc(-c3cccnc3)c3ccoc23)cc1OC,57.4%
7,CCOC(=O)CCC(=O)OCC(=O)NC(C)C1CC2CCC1C2 (centres undefined),-55.1% (active)
8,CC(C)n1ncc2c(C(=O)N3CCN(Cc4cccs4)CC3)cc(C3CC3)nc21,-22.9%
9,O=C(c1ccco1)N1CCN(CCOc2ccccc2)CC1,-16.8%
10,O=C(N/N=C/c1cc(Br)c(O)c([N+](=O)[O-])c1)C(O)(c1ccccc1)c1ccccc1,-10.9%
11,Cc1ccccc1-c1nc(NC(C)C)nc2cc(-c3ccccc3)sc12,21.7%
12,CCC(O)C1CCN(Cc2cn(-c3ccc(OC)cc3)nc2-c2cccc(F)c2)CC1 (centres undefined),-73% (active)
13,CCOC(=O)[C@]12CCCC=C1N(CCC1=CCCCC1)C(=O)[C@H](CC(=O)N1CCCCC1)C2,6.86%
14,CC(=O)NC(c1cccc(F)c1)c1nc(-c2cccc(F)c2)cs1 (centres undefined),2.77%
15,COC(=O)C[C@H]1C=C[C@H](NC(=O)c2ccc(F)cc2)[C@@H](CO)O1,0%
16,Cc1ccc(C(=O)C[n+]2cc(-c3ccccc3)n3c2CCCCC3)cc1,-4.64%
17,O=C(Nc1ccc(N2CCOCC2)cc1)c1cccc2c(-c3ccc(F)c(F)c3)coc12,-14.5%
18,C[C@@H]1CN([C@H](C)CO)C(=O)CCCn2nncc2CO[C@@H]1CN(C)C(=O)OCc1ccccc1,-23.6%
19,COC(=O)[C@]12CCCCC=C1N(CCC1=CCCCC1)C(=O)[C@H](CC(=O)NCC1CCCCC1)C2,25.3%
20,O=C(c1cc(C2CCCCN2S(=O)(=O)c2ccccc2)on1)N1CCOCC1 (centres undefined),44.2%
21,O=C(CSc1c2c(nc3ccc(Cl)cc13)CCCC2)NCc1ccco1,-79.5% (active)
22,OC(COc1ccc(F)cc1Cl)CN1CCc2ccccc2C1 (centres undefined),-83.8% (active)
23,Fc1ccc(N2CCN(Cc3cnc(Oc4ccc(Br)cc4)s3)CC2)cc1,-67.9% (active)
24,COc1ccc(NC2CCCN(C(=O)c3ccccc3-c3ncc[nH]3)C2)cc1 (centres undefined),-2.79%
25,COc1ccc(C(=NN)c2ccc(OC)cc2)cc1,-10.2%
26,O=C1c2ccccc2C(c2nc3ccccc3[nH]2)N1c1ccccc1 (centres undefined),6.4%
27,Cc1ccc([C@@H]2CC(=O)[C@@H]3CN(S(=O)(=O)c4ccc(C)cc4)[C@H](c4ccccc4F)C[C@@H]3N2S(=O)(=O)c2ccc(Cl)cc2)cc1,4.51%
